Sampled rows, rich in hits. Any-hit rate of the full collection: about 2.3%.
M1 ag parental: nonselective activator or artifact in parental CHO-K1 cells; Fluo-8 calcium fluorescence; scaled to maximal ATP response, vehicle zero; activation, % at 3 µM; actives 0.48% (n = 360,000); in the data active = activation above about 15%;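 also: untransfected CHO-K1 host cells lacking M1 receptor as counterscreen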
CHO-K1 Ca antag: M1 antagonist counterscreen hit in parental CHO-K1 cells; ATP-induced calcium, Fluo-8 fluorescence; actives 0.6% (n = 360,000); inhibition, % at 3 µM; AID 602250;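 active = inhibition above a per-plate cutoff, the plate's mean sample inhibition plus 3 SD, cut at about 24% in these data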;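 also: 0% = DMSO plus EC80 ATP and 100% = DMSO alone without ATP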
CHO-K1 Ca PAM: counter-screen for M1 PAMs: effect in parental CHO-K1 cells; ATP EC20, Fluo-8 calcium fluorescence; 0% at ATP EC20, 100% at ATP max; activation, % at 3 µM; actives 0.02% (n = 360,000); AID 602247;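 active = activation above the run cutoff, the mean activation of all test compounds plus 3 SD, cut at about 40% in these data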;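 also: peak over basal fluorescence ratio in a 140 s read after ATP addition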
CHRM1 agonist: agonists of human M1 muscarinic receptor | actives 0.33% (n = 360,000) | CHO-K1 hM1, Fluo-8 calcium fluorescence, agonist mode; 0% DMSO, 100% acetylcholine EC100 | activation, % at 3 µM;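 active = activation above the run's mean compound activation plus 3 SD, cut at about 16% in these data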;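 also: peak over basal fluorescence ratio within a 140 s kinetic read after compound addition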
Target sequence (P11229 whole entry, looked up): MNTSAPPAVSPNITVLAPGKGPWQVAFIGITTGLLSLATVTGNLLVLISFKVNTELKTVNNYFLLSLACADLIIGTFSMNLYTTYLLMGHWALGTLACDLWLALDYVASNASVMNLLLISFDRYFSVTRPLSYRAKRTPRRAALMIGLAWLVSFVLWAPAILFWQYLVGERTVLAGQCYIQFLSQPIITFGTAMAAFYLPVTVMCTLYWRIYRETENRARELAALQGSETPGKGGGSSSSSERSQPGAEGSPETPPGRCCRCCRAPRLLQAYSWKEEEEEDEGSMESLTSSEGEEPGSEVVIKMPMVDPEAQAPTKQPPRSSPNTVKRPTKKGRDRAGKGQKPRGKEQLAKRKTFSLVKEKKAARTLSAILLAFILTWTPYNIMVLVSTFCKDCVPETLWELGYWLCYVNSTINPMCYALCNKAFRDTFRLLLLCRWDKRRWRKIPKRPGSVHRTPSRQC
M1 PAM: human CHRM1 positive allosteric modulation | P11229 | CHO-K1 hM1, Fluo-8 calcium fluorescence, ACh EC20; 0% = ACh EC20, 100% = maximal ACh | activation, % at 3 µM | actives 0.088% (n = 360,000); in the data active = activation above about 19%, passing the limit was not always enough
CHRM1 antagonist: human CHRM1 antagonism; P11229; CHO-K1 hM1, Fluo-8 calcium fluorescence, ACh EC80 antagonist; actives 1.3% (n = 360,000); inhibition, % at 3 µM;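 active = percent inhibition above its own plate's cutoff, namely the mean of that plate's compound wells plus 3 SD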;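 also: peak over basal fluorescence ratio during 140 s after agonist addition; 0% = ACh EC80 plus DMSO and 100% = DMSO alone without agonist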
Starred values were filed as active, the others as inactive.

Screening CC(Oc1ccc(Br)cc1)C(=O)Nc1ccc(S(=O)(=O)N(C)C2CCN(C)CC2)cc1 (centres undefined) returned M1 ag parental 54.9*, CHO-K1 Ca antag 57.4*, CHO-K1 Ca PAM -30.9, CHRM1 agonist 54.9*, M1 PAM -19.4 and CHRM1 antagonist 67.0*.
Screening CS(=O)(=O)Cc1ccc(C(=O)NCC2(N3CCCCC3)CCCCC2)cc1 returned M1 ag parental 0.2, CHO-K1 Ca antag -8.7, CHO-K1 Ca PAM 21.6, CHRM1 agonist -10.8, M1 PAM 9.2 and CHRM1 antagonist -15.4.
Screening C=CCn1c(-c2csc3c2CCC(C)C3)n[nH]c1=S (centres undefined) returned M1 ag parental -0.1, CHO-K1 Ca antag 6.6, CHO-K1 Ca PAM -6.7, CHRM1 agonist -12.8, M1 PAM -13.0 and CHRM1 antagonist 0.3.
`CN(C)CCNc1ncnc2c1ncn2[C@H]1CN(Cc2ccc(-c3ccccc3)cc2)C[C@@H](CO)O1` gave M1 ag parental 1.0, CHO-K1 Ca antag -2.2, CHO-K1 Ca PAM 12.5, CHRM1 agonist -6.8, M1 PAM 3.2 and CHRM1 antagonist -12.9.
Screening COc1ccc(N2CCN(CC(O)COC(c3ccc(F)cc3)c3ccc(F)cc3)CC2)cc1 (centres undefined) returned M1 ag parental 0.1, CHO-K1 Ca antag -15.1, CHO-K1 Ca PAM 10.7, CHRM1 agonist -10.7, M1 PAM -13.6 and CHRM1 antagonist 38.6*.
Screening OCC[C@H]1C[C@H](O)[C@@H](O)[C@@]2(CCc3ccccc3O2)O1 returned M1 ag parental 0.5, CHO-K1 Ca antag -16.6, CHO-K1 Ca PAM 9.1, CHRM1 agonist -2.6, M1 PAM 5.2 and CHRM1 antagonist -8.6.
Screening Cc1ccc(S(=O)(=O)N2CCC(C(=O)N3CCC[C@H]3C(=O)NC3CCS(=O)(=O)C3)CC2)cc1 (some centres undefined) returned M1 ag parental 2.2, CHO-K1 Ca antag -0.3, CHO-K1 Ca PAM 15.2, CHRM1 agonist -1.7, M1 PAM -17.1 and CHRM1 antagonist 54.0*.
`Cc1nn(-c2ccccc2)c(C)c1C(=O)OCC(=O)N1c2ccccc2NC(=O)C1(C)C` gave M1 ag parental 4.0, CHO-K1 Ca antag 19.3, CHO-K1 Ca PAM 7.7, CHRM1 agonist 0.1, M1 PAM -9.0 and CHRM1 antagonist 33.3*.
`CN(C)c1nc(-c2ccccc2)nnc1C(F)(F)F` gave M1 ag parental 0.1, CHO-K1 Ca antag -0.5, CHO-K1 Ca PAM 17.2, CHRM1 agonist -6.3, M1 PAM 5.9 and CHRM1 antagonist -19.4.
Screening CCCCCOc1ccc(C(=O)CCC(=O)N2CCCC2)cc1 returned M1 ag parental 9.1, CHO-K1 Ca antag -11.6, CHO-K1 Ca PAM 2.8, CHRM1 agonist -10.9, M1 PAM -19.3 and CHRM1 antagonist 22.3*.
O=C(c1ccccc1)N1CCN=C1c1ccccc1 was read as M1 ag parental 0.2, CHO-K1 Ca antag -9.9, CHO-K1 Ca PAM 23.0, CHRM1 agonist -3.7, M1 PAM 2.0 and CHRM1 antagonist 5.7.
CN1CCN(S(=O)(=O)c2cccc(C(=O)Nc3ccc(Br)cc3Br)c2)CC1 was read as M1 ag parental 0.9, CHO-K1 Ca antag 2.5, CHO-K1 Ca PAM 8.1, CHRM1 agonist -4.6, M1 PAM -2.4 and CHRM1 antagonist 1.5.
`O=C(NCC1CCCO1)C1CCN(C2CCN(C(=O)CC3CCCC3)CC2)CC1` (centres undefined) gave M1 ag parental -0.4, CHO-K1 Ca antag 27.3*, CHO-K1 Ca PAM -18.9, CHRM1 agonist -13.2, M1 PAM 5.5 and CHRM1 antagonist 8.8.
For CCN1CCN(CCCNC(=O)c2ccc3c(c2)NC(=O)c2ccccc2S3)CC1 the results were M1 ag parental 0.7, CHO-K1 Ca antag -8.1, CHO-K1 Ca PAM 13.8, CHRM1 agonist -13.9, M1 PAM -19.0 and CHRM1 antagonist 15.1.
`c1ccc(NN(Cc2ccccn2)c2ccccc2)cc1` gave M1 ag parental -0.8, CHO-K1 Ca antag -10.4, CHO-K1 Ca PAM 20.4, CHRM1 agonist -7.1, M1 PAM 7.1 and CHRM1 antagonist -14.8.
Screening CCOC(=O)CN1c2ccccc2NC(=O)CC1C (centres undefined) returned M1 ag parental 0.5, CHO-K1 Ca antag -29.1, CHO-K1 Ca PAM 42.6*, CHRM1 agonist -3.7, M1 PAM 11.7 and CHRM1 antagonist -14.2.

Screens from PubChem BioAssay.
